Screening data as filed in PubChem.
An excerpt weighted towards active compounds, which were near 5.4% of everything screened.
Mdm2-MdmX inh: inhibitors of human Mdm2/MdmX interaction | O15151+Q00987 | SaOS-2 split-luciferase Mdm2/MdmX complementation, luminescence | hit rate 3% among 330,000 | inhibition, % at 8 µM;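 active = inhibition of at least 50% at 8 µM in the primary screen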
Target sequence (O15151 whole entry, looked up): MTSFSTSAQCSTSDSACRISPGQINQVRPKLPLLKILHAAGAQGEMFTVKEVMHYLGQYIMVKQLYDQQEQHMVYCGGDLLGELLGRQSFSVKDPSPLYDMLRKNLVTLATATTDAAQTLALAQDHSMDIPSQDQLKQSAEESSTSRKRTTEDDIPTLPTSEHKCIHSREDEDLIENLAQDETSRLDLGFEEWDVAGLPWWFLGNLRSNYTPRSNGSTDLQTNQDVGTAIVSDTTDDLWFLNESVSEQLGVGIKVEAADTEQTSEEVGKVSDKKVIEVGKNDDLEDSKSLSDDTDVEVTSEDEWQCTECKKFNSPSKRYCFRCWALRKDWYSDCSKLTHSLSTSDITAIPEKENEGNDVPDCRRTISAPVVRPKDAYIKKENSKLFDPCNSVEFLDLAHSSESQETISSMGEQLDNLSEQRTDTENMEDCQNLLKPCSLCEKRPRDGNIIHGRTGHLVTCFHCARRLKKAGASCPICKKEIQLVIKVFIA
Target sequence (Q00987 whole entry, looked up): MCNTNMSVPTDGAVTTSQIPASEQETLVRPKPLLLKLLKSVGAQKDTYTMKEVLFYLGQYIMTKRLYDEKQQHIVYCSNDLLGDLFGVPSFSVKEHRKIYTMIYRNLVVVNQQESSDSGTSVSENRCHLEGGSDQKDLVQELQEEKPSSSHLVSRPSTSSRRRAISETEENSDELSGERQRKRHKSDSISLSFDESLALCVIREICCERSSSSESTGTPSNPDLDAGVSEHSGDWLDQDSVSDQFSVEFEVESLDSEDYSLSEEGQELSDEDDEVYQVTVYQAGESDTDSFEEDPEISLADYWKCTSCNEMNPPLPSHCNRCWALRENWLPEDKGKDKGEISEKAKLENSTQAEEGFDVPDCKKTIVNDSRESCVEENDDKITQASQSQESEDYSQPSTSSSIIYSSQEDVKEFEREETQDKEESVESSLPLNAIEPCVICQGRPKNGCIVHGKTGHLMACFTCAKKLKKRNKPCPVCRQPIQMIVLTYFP
Beta apoptosis: blocks beta cell apoptosis. INS-1E cytokine-induced death, ATP luminescence, 48 h; percent of positive-control rescue, neutral wells zero. protection from apoptosis, % (concentration not given with the values). hit rate 0.8% among 300,000. AID 435005;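 active = Every replicate reaches about 75%, or at least half do and their mean reaches it too, limit read from the data; inconclusive = At least half of replicates reach the limit but their mean does not; inactive = Under half of replicates reach the limit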;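 also: 0% = cytokine-treated negative control wells and 100% = positive control rescue; higher means more ATP so stronger rescue from cytokine killing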
Calb FLC: C. albicans growth modulation with fluconazole; hit rate 0.57% among 300,000; C. albicans CaCi-2 (fluconazole-resistant clinical isolate) + fluconazole, Alamar Blue growth, 48 h; growth inhibition, % (no concentration beside the values);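 active = growth inhibition above about 58% in most replicates, limit read from the data, passing the limit was not always enough; inconclusive = exactly half the replicates above a set limit; inactive = most replicates below a set limit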;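 also: all wells also contain fluconazole at 8 µg/ml as a sub-toxic cotreatment; 0% = median of DMSO wells and 100% = median of geldanamycin control wells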
MPTP inh: blocks calcium-induced mitochondrial swelling; isolated mouse mitochondria, Ca2+ swelling absorbance, 30 min; inhibition, % at 10 µM; hit rate 1.4% among 360,000; AID 602449;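 active = inhibition of 50% or more, scaled per plate between neutral and stimulator controls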;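 also: 0% = DMSO wells given calcium and 100% = 1 mM EGTA wells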
SKKanGAS inh: inhibitors of SKKanGAS S. pyogenes growth in kanamycin (SK-promoter or general growth effect); AID 1662; BacTiter-Glo, 6 h; hit rate 1.3% among 300,000; inhibition, % at 7.5 µM;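 active = mean replicate score, as percent of positive control median, at least 50; inconclusive = mean below 50 but one replicate at or above 50; inactive = mean and every replicate below 50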;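 also: strain carries kanamycin resistance gene driven by streptokinase promoter and grows in 40 µg/ml kanamycin; loss of luminescence reflects streptokinase promoter inhibition or plain growth inhibition; 0% = median of DMSO wells and 100% = positive control at its reference dose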
CSC inhib: blocks cancer stem cells; AID 2717; inhibition, % at 7.5 µM; cancer stem cell-like cells viability, luminescence; hit rate 1.1% among 300,000; in the data active = inhibition above about 75%; inconclusive = no clear call, values can overlap the other calls; tested in HMLE shEcad cells
Numbers without * were called inactive; ? = inconclusive; . = not tested or not shown.

SMILES	Mdm2-MdmX inh	Beta apoptosis	Calb FLC	MPTP inh	SKKanGAS inh	CSC inhib
Cc1ccc(-c2cc(C(=O)N3CCN(c4ccccc4O)CC3)c3ccccc3n2)o1	5	9	1	-2	23	6
Nc1nc(-c2ccccc2)c(N=Nc2cccc3ccccc23)s1	26	16	14	12	57*	56
Cc1ccccc1CNc1ncnc2cc(Cl)ccc12	6	3	6	1	-2	21
Cc1ccc2ncnc(Nc3cccc(C(=O)O)c3)c2c1	-16	2	17	-1	1	-16
Cc1cc(NCCCn2ccnc2)n2nc(C)c(-c3ccc(Cl)cc3)c2n1	32	48	51	0	8	125*
C=CCN=c1scc(-c2ccc(F)cc2)n1/N=C/c1ccccn1	-6	20	18	10	-2	33
CCOC(=O)c1c(C)[nH]c(C(=O)OCC(=O)Nc2ccc(Cl)cn2)c1C	14	-2	.	1	.	-16
O=C(Nc1nc(-c2ccccn2)cs1)C12CC3CC(CC(O)(C3)C1)C2	-13	3	-26	0	?	-2
COc1ccc(N(C(=O)c2cnccn2)C(C(=O)NC2CCCCC2)c2ccc(Cl)cc2)cc1 (configuration not stated)	-2	1	1	-2	0	.
CC(C)(C)c1ccc(C(=O)N2CCN(C(=O)c3ccco3)CC2)cc1	16	.	1	0	50*	-1
CCOC(=O)c1ccc(NC(=O)Nc2ccc(Cl)cn2)cc1	-15	2	-11	15	-16	.
Cc1cccn2c(=O)nc(SCC(=O)N3CCCCC3)nc12	-12	.	-3	0	-3	-1
Cc1ccc(NC(=O)c2noc(C(C)C)c2[N+](=O)[O-])cc1	3	0	92*	3	9	0
O=C(CSc1ccccn1)N/N=C/c1cc([N+](=O)[O-])ccc1O	5	2	34	1	115*	6
CC(C)CC(=O)Nc1ccc(C(=O)NNC(=S)NC(=O)C2CCCCC2)cc1	47	13	3	2	93*	0
C[C@@H]1CCC(=O)N(CC[C@H](Sc2ccc(Br)cc2)c2ccccc2)CC1	21	11	.	-2	.	97*
CCCCCCSc1cc(-c2nc3cc(C)ccn3c2NC2CCCCC2)ccc1OC	6	9	-2	10	33	43
O=C(Nc1nc(-c2ccc(-c3ccccc3)cc2)cs1)C1CCCO1 (configuration not stated)	12	5	0	-2	64*	9
COc1ccc(NC(=S)Nc2cccc(Cl)c2Cl)cc1OC	7	-5	-3	0	4	-14
Cc1ccc(NNC(=O)c2ccno2)cc1Cl	-4	99*	0	2	7	97*
Cc1ccc(-c2nc3sc(C#N)c(N)n3c(=O)c2C#N)cc1	9	3	111*	0	12	10
O=C(Nc1ccc(N2CCN(C(=O)c3ccco3)CC2)cc1)c1cccc(F)c1	-9	0	24	2	-5	0
Cc1cc(N/N=C/c2ccc(O)c(C)c2O)nc(-c2ccccc2O)n1	.	16	16	4	58*	113*
Cc1cc(C)c2nc(-c3ccccn3)cc(C(=O)Nc3ccc(S(=O)(=O)Nc4onc(C)c4C)cc3)c2c1	-6	-2	10	0	64*	-10
Cc1ccc2cc(CN(CCCN(C)C)C(=O)NCc3ccccc3)c(=O)[nH]c2c1C	23	-10	?	-1	-1	-11
SMILES	Mdm2-MdmX inh	Beta apoptosis	Calb FLC	MPTP inh	SKKanGAS inh	CSC inhib
FC(F)(F)c1cnc(-c2cnc(-c3ccccn3)nc2)c(Cl)c1	3	7	31	0	56*	-3
Cc1ccc(N/N=C/c2ccc3c(c2)OCCO3)cc1Cl	8	.	102*	-1	-7	13
O=C(/C=C/c1ccc2c(c1)OCCCO2)c1ccc2ccccc2c1O	15	-6	5	2	1	95*
Cc1ccc(NC(=S)N/N=C/c2c(C)[nH]c3ccccc23)cc1	25	10	?	3	4	97*
CCCC(C)C(=O)Nc1nc(C)c(-c2csc(Nc3ccc(Cl)cc3)n2)s1 (configuration not stated)	-1	100*	1	0	7	43
CCCN1CCCc2cc(CN)ccc21	17	98*	17	2	-11	14
